The sample as a whole holds a higher share of hits than the screen did.
HT1080 IDH1KD tx: qHTS for induction of synthetic lethality in tumor cells producing 2HG: qHTS for the HT-1080-IDH1KD cell line. Potency, µM (highest dose often 46.1 µM), for the others: top-dose activity, negative = toxicity, hits mostly cytotoxic. 2% of 360,000 active. HT-1080 IDH1 knockdown viability, ATP luminescence, 48 h. AID 686971, 2013;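 further: potency means the concentration at half of the fitted maximal effect; 0% = DMSO wells and -100% = cell-free medium wells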
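CellTiter-Glo luminescence after 48 h compound exposure at 37 degrees C of IDH1-knockdown HT-1080 cells in 5% FBS RPMI. %Activity scaled between DMSO wells and cell-free media wells, with curves fitted and assigned curve classes.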
TDP1 cell CPT: qHTS for Inhibitors of human tyrosyl-DNA phosphodiesterase 1 (TDP1): qHTS in cells in presence of CPT; AID 686979, 2013; Potency, µM (titrated, usually from 46.2 µM), for inactives: top-dose activity change, negative = growth inhibition, usual class: inhibitors; chicken DT40 Tdp1-/-;hTDP1 cells + 20 nM CPT, ATP luminescence, 48 h; 12% of 420,000 active; further: potency means the concentration at half of the fitted maximal effect; nearly all actives have a fitted effect of over 55% in size
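Cell growth measured by CellTiter-Glo luminescence after a minimum 48 h, 37 C compound exposure with 20 nM CPT in Tdp1-knockout DT40 cells stably expressing hTDP1, seeded 400/well; qHTS titration format.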
DT40 TDP1 no CPT: qHTS for Inhibitors of human tyrosyl-DNA phosphodiesterase 1 (TDP1): qHTS in cells in absence of CPT; DT40 Tdp1-/- hTDP1 cells, no CPT, ATP luminescence, 48 h; Potency, µM (series often up to 46.2 µM), inactives show at the highest dose activity change, negative = growth inhibition, usual class: inhibitors; 15% of 420,000 active; AID 686978, 2013; further: potency means the concentration at half of the fitted maximal effect; nearly all actives have a fitted effect of over 55% in size
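Chicken DT40 Tdp1-/- cells complemented with human TDP1, screened without camptothecin (DMSO vehicle only), 400 cells/well. Compounds pin-transferred, cells incubated at 37 °C for at least 48 hr. Growth read as ATP-dependent luminescence (CellTiter-Glo, 30 min at RT).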
IL1B secr inh: qHTS for Inhibitors of Inflammasome Signaling: IL-1-beta AlphaLISA Primary Screen. THP-1 LPS/ATP IL-1B secretion, AlphaLISA, 16 h; active compounds read low. activity change, % at 57.5 µM. 4.7% of 360,000 active. AID 743279, 2014; in the data active means activity change below about -50%; inconclusive means mostly about -30% to -49%
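THP-1 cells pretreated 1 hr with compounds (up to 57.5 uM final), then stimulated with LPS (250 ng/mL final) plus ATP (1.25 mM final); secreted IL-1B measured by AlphaLISA after 16 hr, decreased signal indicating inhibition.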
HT1080-NT tox: qHTS for induction of synthetic lethality in tumor cells producing 2HG: qHTS for the HT-1080-NT fibrosarcoma cell line; HT-1080-NT fibrosarcoma viability, CellTiter-Glo ATP luminescence, 48 h; Potency, µM (highest dose often 46.1 µM), without a hit: at the highest dose activity, negative = less viability, usual class: cytotoxic; 1.6% of 360,000 active; AID 686970, 2013;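 further: NT is the 2HG producing partner of a matched IDH1 knockdown line; potency means the concentration at half of the fitted maximal effect; 0% = DMSO-treated cells and -100% = media-only wells without cells; nearly all actives have a fitted effect of over 55% in size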
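HT-1080-NT fibrosarcoma cells (2HG-overproducing), 750 cells/well in RPMI with 5% FBS, dosed after 2 h and incubated 48 h at 37C. CellTiter-Glo luminescence normalized to DMSO and no-cell wells; concentration-response curves fitted and classed.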
ALOX12 inh: Primary qHTS assay for inhibitors of human arachidonate 12S-lipoxygenase (ALOX12): Round 2. Potency, µM (highest dose often 108 µM), without a hit: at the highest dose activity change, negative = inhibition, hits mostly inhibitors. 1.1% of 580,000 active. Polyunsaturated fatty acid lipoxygenase ALOX12 (Homo sapiens), P18054. purified 12hLO, xylenol orange hydroperoxide absorbance. AID 1671190, 2021; further: potency means the concentration at half of the fitted maximal effect
Target sequence (P18054 whole entry, looked up): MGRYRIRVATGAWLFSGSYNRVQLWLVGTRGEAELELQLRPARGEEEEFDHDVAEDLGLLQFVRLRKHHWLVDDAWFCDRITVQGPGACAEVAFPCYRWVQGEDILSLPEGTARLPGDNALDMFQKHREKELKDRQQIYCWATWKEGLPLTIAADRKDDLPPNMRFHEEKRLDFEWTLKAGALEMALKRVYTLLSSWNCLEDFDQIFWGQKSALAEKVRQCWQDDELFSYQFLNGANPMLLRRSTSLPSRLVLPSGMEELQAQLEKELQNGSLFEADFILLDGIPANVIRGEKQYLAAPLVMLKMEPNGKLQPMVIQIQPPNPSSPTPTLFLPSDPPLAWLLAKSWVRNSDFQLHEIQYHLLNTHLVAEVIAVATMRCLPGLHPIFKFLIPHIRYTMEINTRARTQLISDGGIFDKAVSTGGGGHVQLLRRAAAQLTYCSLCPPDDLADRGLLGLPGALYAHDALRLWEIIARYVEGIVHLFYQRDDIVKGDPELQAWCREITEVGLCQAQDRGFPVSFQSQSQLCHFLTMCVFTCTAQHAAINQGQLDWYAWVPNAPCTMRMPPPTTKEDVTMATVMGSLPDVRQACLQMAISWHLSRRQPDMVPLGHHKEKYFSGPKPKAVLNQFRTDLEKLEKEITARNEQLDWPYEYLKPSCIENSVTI
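Purified human 12hLO at 150 nM in 25 mM Hepes, 0.01% Triton X-100, pH 7.0, preincubated 15 min at room temperature with compound. Reaction started with 40 uM arachidonic acid, 30 min at room temperature. Hydroperoxide measured by Fe-xylenol orange, 573/405 nm absorbance ratio.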
An asterisk follows results filed as active; ? = inconclusive; . = no result shown; [ ] = another dose, or the depositor's remark. Unless noted, the call rests on the fitted dose curve; in most records, active means well fitted curve in the direction sought with a large enough effect; inconclusive means small, poorly fitted or top-dose-only effect, or another doubt; inactive means no such curve, though single readings can be large; an effect the other way counts as inactive or inconclusive. Unless noted, on the % scale 0 is the no-effect control and ±100 the full control effect.

SMILES	HT1080 IDH1KD tx	TDP1 cell CPT	DT40 TDP1 no CPT	IL1B secr inh	HT1080-NT tox	ALOX12 inh
COc1cccc2sc3ccc(C#Cc4ccc(N)cc4)cc3c(=O)c12	-15%	16µM*	?	-25	-15%	6%
COc1cc2c(cc1OC)/C(=C/c1ccc(Br)cc1)C(=O)OC2	?	?	18µM*	0	?	?
Cc1cccc(-n2ncc3c2CCCC3NC(=O)CN2CCOC2=O)c1C (stereo not drawn)	24%	-1%	8%	16	23%	2%
Cc1cc(C)nc(-n2nc(C)cc2NC(=O)CNC2CCCCC2)n1	-4%	-15%	-16%	-1	-8%	-15%
CCCCSc1nnc([C@H](C)NC(=O)OC(C)(C)C)o1	-18%	-11%	-6%	5	4%	10%
CCc1ccc(/C=N/NC(=O)c2cc(-c3ccccc3OC)nc3ccccc23)s1	-10%	4.1µM*	12µM*	-6	-14%	0%
COc1ccc(NC(=O)c2ccc(-c3c(C)noc3C)c3ccoc23)cn1	1%	?	?	4	?	?
CCOc1cc(C2NN=C(c3ccc(C)cc3)S2)ccc1O (stereo not drawn)	11%	6.5µM*	5.2µM*	-5	-4%	?
Cc1ccc(-n2c(C)cc(C(=O)COC(=O)c3c(C)noc3C)c2C)cc1	-21%	9.2µM*	9.2µM*	-58*	-24%	-16%
CCOCC(=O)N1CCc2ccccc21	-7%	0%	18µM*	51	-4%	0%
COc1cc(NC(=O)c2cc(-c3ccc(Cl)c(Cl)c3)on2)cc(OC)c1OC	.	8.2µM*	?	.	.	-20%
CCc1nc2c(OCc3ccc(Cl)cc3Cl)cccn2c1N(C=O)Cc1ccc(OC)cc1	24%	?	23µM*	-67*	12%	-25%
O=S(=O)(c1ccc(-c2cnc(C3CC3)o2)cc1)N1CCN(c2ccc(F)cc2)CC1	.	0.92µM*	0.41µM*	.	.	-13%
COc1cc(OC)c(OC)cc1/C=C/c1nc2cc3ccccc3cc2c(=O)n1-c1ccc(F)cc1F	.	12µM*	8.2µM*	.	.	?
COc1ccccc1NS(=O)(=O)c1ccc(N/N=C/c2ccccc2OCC(=O)O)c([N+](=O)[O-])c1	-14%	-7%	-7%	-3	-17%	?
CC1CCC(C(=O)Nc2c(NC3CCCCC3)c3ccccc3oc2=O)CC1 (stereo not drawn)	.	.	.	.	.	-31%
CCC[n+]1c(C)sc2c(OC)ccc(OC)c21	0%	?	?	-24	0%	?
Cc1ccc(NC(=O)Nc2ccc3nc(NS(=O)(=O)c4ccccc4)sc3c2)cc1	.	.	.	.	.	-4%
C=C(C)C1CC=C(C)/C(=N/NC(=O)c2ccc(NC(=O)c3cccc(C)c3)cc2)C1 (stereo not drawn)	15%	?	18µM*	-21	12%	10%
COc1ccc(-c2oc3ccc(N4CCOCC4)cc3c2C#CCO)cc1	?	?	?	-23	?	?
CCOC(=O)[C@]12CCC=C1N(Cc1ccc(Cl)cc1Cl)C(=O)[C@H](CC(=O)N1CCCCC1)C2	?	?	?	13	?	-18%
CC(Sc1ccc(Cl)cc1)C(=O)O (stereo not drawn)	.	.	.	.	.	-12%

Source: PubChem
